Bioassay records from PubChem BioAssay.
Hits are enriched below; roughly 3% of the tested compounds scored in any of these assays.
Nrf2 inh: Nrf2 qHTS screen for inhibitors. A549 ARE-Fluc reporter, luciferase luminescence, 18-24 h. Potency, µM (series often up to 46 µM), actives largely listed as inhibitors. 360,000 tested, 2.1% active; further: nearly all actives have a fitted effect of over 60% in size
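A549 ARE_Fluc cells, 5000/well, 5% FBS OPTI-MEM; compounds in dose-response, 18-24 h at 37 °C/5% CO2; CellTiter-Fluor viability read (Ex 405/Em 525), then BugLite luciferase luminescence = Nrf2 activity.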
A549 viability: Nrf2 qHTS screen for inhibitors: counterscreen for cytotoxicity; 390,000 tested, 0.16% active; A549 ARE-Fluc cells, CellTiter-Fluor viability, 18-24 h; AID 504648, 2011; Potency, µM (highest dose often 46 µM), hits mostly inhibitors
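Cytotoxicity counterscreen: CellTiter-Fluor fluorescence was measured in A549 ARE_Fluc cells after 18-24 h of compound exposure in a concentration series. The subsequent BugLite luminescent read reports ARE-luciferase activity.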
TrxR1 substrate: qHTS Assay for Substrates of Mammalian Selenoprotein Thioredoxin Reductase 1 (TrxR1): qHTS; Potency, µM (top dose mostly 114 µM); Thioredoxin reductase 1, cytoplasmic (Rattus norvegicus), O89049; 390,000 tested, 0.01% active; purified TrxR1 substrate turnover, NADPH consumption readout; further: nearly all actives have a fitted effect of over 50% in size
Target sequence (O89049 whole entry, looked up): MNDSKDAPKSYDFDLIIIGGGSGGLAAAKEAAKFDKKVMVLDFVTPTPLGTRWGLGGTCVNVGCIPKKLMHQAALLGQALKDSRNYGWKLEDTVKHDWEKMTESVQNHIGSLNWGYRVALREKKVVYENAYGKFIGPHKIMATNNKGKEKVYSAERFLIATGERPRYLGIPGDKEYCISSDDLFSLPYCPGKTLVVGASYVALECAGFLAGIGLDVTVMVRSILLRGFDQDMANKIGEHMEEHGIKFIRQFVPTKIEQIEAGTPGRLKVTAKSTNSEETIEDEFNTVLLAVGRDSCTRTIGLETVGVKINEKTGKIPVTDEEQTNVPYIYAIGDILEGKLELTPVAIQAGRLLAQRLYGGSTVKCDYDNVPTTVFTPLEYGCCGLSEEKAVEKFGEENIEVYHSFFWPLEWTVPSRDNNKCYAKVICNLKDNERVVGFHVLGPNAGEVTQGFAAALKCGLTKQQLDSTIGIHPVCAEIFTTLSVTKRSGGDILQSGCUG
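Rat TrxR1, dispensed at 90 nM, was prereduced with 400 uM NADPH (final) for 5 min at ~22 deg C, then incubated with compound 15 min before 400 uM selenite. A first-read NADPH fluorescence drop versus no-compound background flagged substrates.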
Nrf2 ARE act: qHTS of Nrf2 Activators; AREc32 ARE-luciferase reporter (MCF7-derived line), luminescence, 24 h; Potency, µM (titrated, usually from 46.1 µM), actives largely listed as activators; 410,000 tested, 0.31% active; further: nearly all actives have a fitted effect of over 65% in size
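AREc32 cells carrying an ARE-driven firefly luciferase, 1000 cells/well in OPTI-MEM with 5% FBS, dosed after overnight attachment and incubated 24 hr at 37 deg C. Steady-Glo luminescence read after 30 min at RT.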
GALK inhibitor: qHTS Assay for Inhibitors of Human Galactokinase (GALK); Purified GALK, Kinase-Glo residual ATP luminescence; Potency, µM (series often up to 57.5 µM), most hits filed as inhibitors; 270,000 tested, 0.007% active; AID 1868, 2009
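Quantitative HTS: GALK 5 nM, ATP 35 uM, galactose 100 uM, 1 h room temperature, then luciferase-based ATP detection.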
rTrxR1 inhibitor: qHTS Assay for Inhibitors of Mammalian Selenoprotein Thioredoxin Reductase 1 (TrxR1): qHTS. Thioredoxin reductase 1, cytoplasmic (Rattus norvegicus), O89049. recombinant rTrxR1, NADPH fluorescence consumption, selenite substrate. Potency, µM (series often up to 114 µM), usual class: inhibitors. 390,000 tested, 1% active. AID 588453, 2011; further: nearly all actives have a fitted effect of over 65% in size
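Rat TrxR1 (90 nM in the dispensed reagent) was pre-reduced with 400 uM NADPH for 5 min at room temperature, then incubated with compound for 15 min. After 400 uM selenite was added, NADPH fluorescence (Ex 340/Em 450 nm) was followed for 8 min.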
Each line names hits and unclear results; the compound was inactive in the other large screens. The call rests on the fitted dose curve; in most records, active means well fitted curve in the direction sought with a large enough effect; inconclusive means small, poorly fitted or top-dose-only effect, or another doubt; inactive means no such curve, though single readings can be large; an effect the other way counts as inactive or inconclusive.

COc1ccc(C(=O)N(Cc2ccccc2)Cc2ccco2)c(O)c1	none (no result: TrxR1 substrate, Nrf2 ARE act, GALK inhibitor, rTrxR1 inhibitor)
C/C(=N\NC(=S)NC1CCCCC1)c1ccc(OC(F)F)cc1OC(F)F	Nrf2 inh 20.6µM
COc1ccc(S(=O)(=O)N2CCC(C(=O)Nc3ccc(Oc4ccccc4)cc3)CC2)cc1OC	none (no result: GALK inhibitor)
CCOC(=O)CCSCC(=O)N1N=C(c2cccs2)CC1c1ccc(C)cc1 (centres undefined)	none
CC(=NNC(=S)N1CCCCC1)c1ccccn1	none (no result: Nrf2 inh, A549 viability, TrxR1 substrate, GALK inhibitor, rTrxR1 inhibitor)
Cc1ccccc1NC(=O)Cc1nc(COC(=O)c2ccc(S(C)(=O)=O)c([N+](=O)[O-])c2)cs1	rTrxR1 inhibitor 3.2µM (no result: GALK inhibitor)
O=C(COC(=O)c1ccco1)NCc1ccc(Cl)cc1Cl	rTrxR1 inhibitor 79µM (no result: GALK inhibitor)
CCOc1ccc(-c2nc(Cn3c(=O)cc(C)c4c(C)nn(-c5ccccc5)c43)c(C)o2)cc1	Nrf2 inh inconclusive (no result: GALK inhibitor)
COc1ccc2c(c1)c(C(C)=O)c(C)n2CCc1ccccc1	Nrf2 inh 13µM
COc1ccc(C(O)(C2CCCCC2)C(CN2CCOCC2)c2ccccc2)cc1 (centres undefined)	Nrf2 inh 21µM
CN1CCN(C(c2ccc(C(F)(F)F)cc2)c2ccc3cccnc3c2O)CC1 (centres undefined)	rTrxR1 inhibitor 6.31µM
O=C1C=C(N(CCO)Cc2ccccc2)c2ccccc2C1=O	Nrf2 inh 20.6µM, A549 viability 23.1µM, TrxR1 substrate inconclusive, GALK inhibitor inconclusive
Cc1cc(C)c(C)c(S(=O)(=O)ON2C(=O)c3ccccc3C2=O)c1C	rTrxR1 inhibitor 1.26µM
c1ccc(OCCn2cnc3ccccc32)cc1	none
Cc1cccc(C)c1Nc1nn2c(=O)c3cc4c(cc3nc2s1)OCO4	none (no result: GALK inhibitor)
COc1ccc(OC)c(/C=N/NC(=O)c2cc(-c3ccc(C)o3)nc3ccccc23)c1	Nrf2 inh inconclusive, rTrxR1 inhibitor 79.4µM
O=C1/C(=C/c2ccc(O)cc2)COc2ccccc21	Nrf2 ARE act inconclusive
COc1ccc(NS(=O)(=O)c2ccc3c(c2)CC(C)N3C(=O)C2CCC2)cc1OC (centres undefined)	A549 viability inconclusive (no result: Nrf2 inh, GALK inhibitor)
Cc1ccc([C@@H]2CC=C(C(=O)O)[C@H](c3ccc(C(C)(C)C)cc3)N2S(=O)(=O)c2ccc(C)cc2)cc1	Nrf2 inh 18µM (no result: GALK inhibitor)
COc1ccc(C2=Nn3c(nnc3-c3ccccc3Cl)SC2)cc1OC1CCCC1	Nrf2 inh 16µM, rTrxR1 inhibitor 7.1µM (no result: GALK inhibitor)
CC1CCN(C(=O)COC(=O)/C=C/c2ccco2)CC1	Nrf2 inh inconclusive, rTrxR1 inhibitor 8.91µM (no result: GALK inhibitor)
Oc1c(C(c2ccc(Cl)cc2)N2CCCC2)cc(Cl)c2cccnc12 (centres undefined)	A549 viability inconclusive, rTrxR1 inhibitor 50.1µM
CC(=O)N(C)c1ccc(/C=C2\C=Cc3ccccc32)cc1	rTrxR1 inhibitor inconclusive (no result: Nrf2 inh, A549 viability, Nrf2 ARE act, GALK inhibitor)
CCc1ccc([C@@H]2CC=C(C(=O)O)[C@H](c3ccccc3)N2S(=O)(=O)c2ccc(C)cc2)cc1	none (no result: GALK inhibitor)
CCOC(=O)C(=CNc1cccnc1Oc1ccc(C)c2c1CCC2)C(=O)OCC	Nrf2 inh 18µM
Cc1cccc(-c2n[nH]c(=S)n2/N=C/c2ccco2)c1	none
O=C(NCC(c1cccnc1)N1CCc2ccccc21)c1cccc(Br)c1 (centres undefined)	Nrf2 inh 16µM (no result: GALK inhibitor)
